Screening results deposited in PubChem by National Center for Advancing Translational Sciences (NCATS).
Sampled rows, rich in hits. Any-hit rate of the full collection: about 10%.
GLS inh – glutaminase GLS (human) inhibition; O94925; 410,000 compounds, 0.21% hits; AID 624170; GLS enzymatic activity, qHTS titration; Potency, µM (titrated, usually from 45.5 µM), inactives show at the highest dose activity change, negative = inhibition, actives largely listed as inhibitors; note: % is set by controls: 0 for no effect and ±100 for the full control effect
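hKGA; 45 mM KH2PO4 pH 8.2 + 0.02% Tween-20; cpd via pin tool; 1 mM Gln soln; GluOx/HRP/Amplex Red; RT 30 min; fluor. t0 & final.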
G9a inh – G9a (human) methyltransferase inhibition. Potency, µM (top dose mostly 102 µM), for inactives: top-dose activity, negative = inhibition, actives largely listed as inhibitors. G9a H3K9 monomethylation, AlphaScreen, 2 h. 350,000 compounds, 8.8% hits. AID 504332; note: % is set by controls: 0 for no effect and ±100 for the full control effect; nearly all actives have a fitted effect of over 75% in size
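Chemiluminescent proximity detection of H3K9 monomethylation, read after 10 min bead incubation in the dark. Reaction: 20 nM G9a, 500 nM biotin-H3K9 peptide, 20 uM SAM cofactor, 2 h, room temperature, following 15 min enzyme-compound preincubation.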
JMJD2A Tudor inh – JMJD2A Tudor domain (human) inhibition | O75164 | AlphaScreen JMJD2A-Tudor / H3K4me3 peptide binding | Potency, µM (doses to about 114 µM), for inactives: at the highest dose activity change, negative = inhibition, most hits filed as inhibitors | 390,000 compounds, 4.4% hits | AID 504339; note: % is set by controls: 0 for no effect and ±100 for the full control effect; nearly all actives have a fitted effect of over 50% in size
HP1b chromo inh – HP1-beta chromodomain-methylated histone interaction inhibition; Potency, µM (series often up to 114 µM), inactives show at the highest dose activity change, negative = inhibition, most hits filed as inhibitors; 390,000 compounds, 0.56% hits; AlphaScreen HP1-beta / biotin-H3K9me3 peptide binding; P83916; AID 540317; note: nearly all actives have a fitted effect of over 70% in size
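AlphaScreen: HP1-beta (50 nM) preformed 30 min with biotin-H3(1-18)K9me3 peptide (50 nM) in PBS pH 7.4, 0.01% Tween-20. Compound added for 30 min at RT, then streptavidin donor/nickel chelate acceptor beads (10 ug/mL) for 30 min.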
BAZ2B inh – inhibitors of human BAZ2B bromodomain | Q9UIF8 | Potency, µM (doses to about 114 µM), without a hit: at the top dose activity change, negative = inhibition, usual class: inhibitors | AlphaScreen BAZ2B-H3K14Ac peptide displacement | 360,000 compounds, 4.4% hits; note: % is set by controls: 0 for no effect and ±100 for the full control effect; nearly all actives have a fitted effect of over 60% in size
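AlphaScreen luminescence quantifies BAZ2B engagement of H3K14Ac peptide; the protein and biotinylated peptide are both at 50 nM final, buffer PBS pH 7.4 with 0.01% Tween-20, all steps at room temperature.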
* hit, by the source's call; ? = inconclusive; . = no result given; [ ] = another dose, or the depositor's remark. Calls come from the whole dose curve; as a rule, active = well fitted curve in the direction sought with a large enough effect; inconclusive = small, poorly fitted or top-dose-only effect, or another doubt; inactive = no such curve, though single readings can be large; an effect the other way counts as inactive or inconclusive. Potency is the fitted concentration of half-maximal effect.

SMILES | GLS inh | G9a inh | JMJD2A Tudor inh | HP1b chromo inh | BAZ2B inh
COc1cccc(CCc2nnc(N)s2)c1 | 4% | 79µM* | -4% | 8% | -3%
COc1ccc(Cn2c(O)c(C=Nc3ccccc3C(=O)O)c3ccccc3c2=O)cc1 | 2% | . | -34% | -11% | 79µM*
c1cc(CSc2nnc(-c3ccc4c(c3)OCO4)o2)ccn1 | 3% | 22%[59 µM] | 11%[57.1 µM] | 55% | 3%
COc1ccccc1C1C(C(=O)c2sc(C)nc2C)=C(O)C(=O)N1CCN1CCOCC1 (configuration not stated) | 8% | 40µM* | -12% | 35% | -35%
COc1ccc(CCC(=O)NNC(=S)Nc2cccc(C(C)=O)c2)cc1 | -12% | 40µM* | -18% | -4% | -2%
CN(C)Cc1ccccc1Sc1ccc2c(c1)CCCC2 | 0% | . | 0.63µM* | ? | .
COc1cc(CNc2ccc(N3CCCCC3)cc2)ccc1OCC(=O)NC(C)(C)C | 26% | 14µM* | 45µM* | ? | 32µM*
CC(Sc1nc(N)cc(N)n1)C(=O)NCC1CCCO1 (configuration not stated) | 4% | 9%[12.7 µM] | 6% | 36% | -2%
CN1C2CCC1/C(=C\c1ccccc1F)C(=O)/C2=C/c1ccccc1F | 9% | 50µM* | -20% | -10% | -34%
O=C(OCc1cc2ccccc2[nH]c1=O)c1cccs1 | -11% | 20µM* | -3% | 37% | 8%
Cc1cc(C(=O)CSc2nnnn2-c2ccc(O)cc2)c(C)n1C | 19% | ? | 45µM* | ? | -10%
Cc1ccc(NC2=CC(=O)C(=O)c3ccccc32)c(C)c1 | 9% | -2%[2.33 µM] | -14% | 17% | ?
O=S(=O)(Nc1ccccc1)N1CCCCC1 | 10% | . | -19% | -15% | .
Cc1oc(CC(C)C)cc1C(=O)Nc1ccc(C(=O)O)cc1 | 19% | -6%[59 µM] | -19% | 21% | .
O=c1c2cc(NC(=S)NCc3ccccn3)ccc2nc2n1CCCCC2 | 19% | 40µM* | -35% | 20% | ?
O=C(COc1ccc(Cl)cc1)Nc1nc(-c2ccncc2)cs1 | -7% | 7.9µM* | -32% | ? | -17%
CCC(=O)Nc1nnc(S(=O)(=O)N2CCCC2)s1 | -14% | . | -6% | 28% | 1%
CN(C)S(=O)(=O)c1ccc(Cl)c(C(=O)NC2CCCCCCC2)c1 | -2% | 1% | -24% | -14% | -24%
COc1ccc(N2CCN(C(=O)CCCC(=O)c3ccccc3)CC2)cc1 | 31% | -14% | -22% | 17% | ?
CCC(COC)NCc1cn(-c2ccc(OC)cc2)nc1-c1cccc(F)c1 (configuration not stated) | 2% | . | -11% | 34% | -7%
CCCCCCSc1nnc2[nH]c(=O)cc(N)n12 | -2% | 1%[59 µM] | -35% | 18% | 1%
O=C(CSc1nc2ccccc2[nH]1)Nc1nc(-c2cccc(Br)c2)cs1 | 8% | ? | -10% | 21% | -9%
COc1cc(/C=N/NC(=O)COc2ccc(C)cc2)ccc1OC(=O)c1cccs1 | -1% | 2%[59 µM] | -21% | 16% | -7%
COc1ccc(NC(=S)Nc2cccc(C(C)=O)c2)cc1OC | 16% | ? | -16% | -5% | ?
O=C(CSc1nnnn1-c1ccccc1)N1CCCc2ccccc21 | 8% | 10% | 3% | 31% | -1%
CCC(=O)Nc1ccc(-c2csc(C)n2)cc1 | 22% | -2% | 0% | 9% | 1%
CCN(C(=O)COC(=O)c1ccccc1NCc1ccco1)c1c(N)n(Cc2ccccc2)c(=O)[nH]c1=O | 4% | . | -11% | 17% | .
Cc1ccc(-c2cccc(CN3CCN(C(C)C)C(CCO)C3)c2)o1 (configuration not stated) | 8% | 45µM* | -24% | 20% | -32%
Cc1cc(C)n(C(=O)c2ccc(NC(=O)C3CC3)cc2)n1 | -1% | 10% | -21% | 30% | -6%
